Test results: the supplement of paper PMC7057948, “A genome-wide approach for identification and characterisation of metabolite-inducible systems” (Nature Communications, 2020)

Legend:
Experiment in all cases: relative induction of RFP reporter vs primary effector (background-corrected); higher = stronger activation of the biosensor
Settings in all cases: inducer concentration 5 mM; 6 h; Cupriavidus necator H16; minimal medium + 0.4% gluconate
[1] = test system: AcoR/P_H16_RS19445 acetoin biosensor (pEH052)
Method: (§1)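 C. necator H16 strains, each carrying one of 21 transcription factor/inducible promoter–mRFP biosensor plasmids, were grown in minimal medium in 96-well plates (robotic platform). Each was exposed to 46 structurally or metabolically related compounds at 5 mM at 30 °C. OD-normalised RFP fluorescence was read 6 h later and expressed as relative induction (%) = 100 × (FL compound − FL uninduced)/(FL primary inducer − FL uninduced); mean of n=4.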

[2] = test system: AraC/P_araBAD L-arabinose biosensor (pEH176)
Method: as §1

[3] = test system: BenM/P_H16_RS09790 benzoate biosensor (pEH148)
Method: as §1

[4] = test system: FdsR/P_H16_RS03165 formate biosensor (pEH134)
Method: as §1

[5] = test system: GabR/P_H16_RS23655 GABA biosensor (pEH256)
Method: as §1

[6] = test system: HpdR/P_H16_RS18295 3-hydroxypropanoate biosensor (pEH010)
Method: as §1

[7] = test system: KynR/P_H16_RS14030 L-kynurenine biosensor (pEH136)
Method: as §1

[8] = test system: NahR/P_H16_RS08125 salicylate biosensor (pEH042)
Method: as §1

[9] = test system: OapR/P_H16_RS01330 beta-alanine biosensor (pEH147)
Method: as §1

[10] = test system: PcaQ/P_H16_RS30145 3,4-dihydroxybenzoate biosensor (pEH161)
Method: as §1

[11] = test system: PhgR/P_H16_RS05530 phenylglyoxylate biosensor (pEH155)
Method: as §1

[12] = test system: PhhR/P_H16_RS18365 L-phenylalanine biosensor (pEH137)
Method: as §1

[13] = test system: SauR/P_H16_RS13695 sulfonatoacetate biosensor (pEH157)
Method: as §1

[14] = test system: TtdR/P_H16_RS10665 tartrate biosensor (pEH083)
Method: as §1

[15] = test system: XdhR/P_H16_RS05055 xanthine biosensor (pEH154)
Method: as §1

[16] = test system: heterologous inducible system pEH002 (rhamnose/acrylate/cumate/itaconate set)
Method: as §1

[17] = test system: heterologous inducible system pEH020 (rhamnose/acrylate/cumate/itaconate set)
Method: as §1

[18] = test system: heterologous inducible system pEH040 (rhamnose/acrylate/cumate/itaconate set)
Method: as §1

[19] = test system: heterologous inducible system pEH086 (rhamnose/acrylate/cumate/itaconate set)
Method: as §1

[20] = test system: BadR/P_H16_RS27200 cyclohexanecarboxylate biosensor (pEH159)
Method: as §1
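Note: RFP excited at 585 nm with emission read at 620 nm, culture medium blanks subtracted from fluorescence and absorbance prior to normalisation.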

| SMILES | relative induction of RFP reporter [1] | relative induction of RFP reporter [2] | relative induction of RFP reporter [3] | relative induction of RFP reporter [4] | relative induction of RFP reporter [5] | relative induction of RFP reporter [6] | relative induction of RFP reporter [7] | relative induction of RFP reporter [8] | relative induction of RFP reporter [9] | relative induction of RFP reporter [10] | relative induction of RFP reporter [11] | relative induction of RFP reporter [12] | relative induction of RFP reporter [13] | relative induction of RFP reporter [14] | relative induction of RFP reporter [15] | relative induction of RFP reporter [16] | relative induction of RFP reporter [17] | relative induction of RFP reporter [18] | relative induction of RFP reporter [19] | relative induction of RFP reporter [20] |
| --- | --- | --- | --- | --- | --- | --- | --- | --- | --- | --- | --- | --- | --- | --- | --- | --- | --- | --- | --- | --- |
| C[C@@H](O)C(=O)O [D-lactate] | -2.25% | -0.0311% | -0.0413% | -1.67% | -2.02% | -0.134% | 0.0968% | -0.00031% | -0.533% | -0.113% | -0.587% | -0.462% | 0.0141% | 0.347% | -0.947% | 0.0109% | -0.802% | -1.93% | 0.366% | – |
| O=C(O)c1cc(=O)c2ccccc2[nH]1 [kynurenate] | -1.75% | -0.028% | -0.0535% | -9.16% | -2.49% | -0.379% | 0.25% | 0.0049% | -1.34% | 0.113% | -0.313% | -0.383% | 0.00396% | -0.284% | -0.96% | 0.00297% | -2.26% | -1.57% | -0.378% | – |
| O=C(O)C1=CCCCC1 [cyclohexene-1-carboxylate] | 2.55% | -0.0101% | 156% | -3.7% | -1.27% | -0.493% | 0.423% | -0.00892% | 1.03% | -0.0381% | -0.121% | -0.244% | 0.0222% | 0.391% | 0.161% | 0.0231% | 0.24% | 1.34% | 0.551% | – |
| O=C(O)[C@@H](O)[C@@H](O)[C@H](O)[C@@H](O)C(=O)O [glucarate] | 16.6% | -0.00794% | 0.00581% | -1.03% | 0.559% | 0.059% | 0.0265% | 0.0258% | 0.058% | 0.00441% | -0.232% | -0.08% | -0.0162% | -0.0655% | 0.202% | 0.0271% | 0.067% | 0.131% | 0.127% | – |
| O=C(O)C1=C[C@@H](O)[C@@H](O)[C@H](O)C1 [shikimate] | 0.0178% | -0.00161% | -0.000316% | -2.48% | -0.317% | 1.03% | -0.0973% | 0.00146% | 0.246% | 2.49% | -0.587% | 0.165% | 0.0792% | -0.0735% | -0.446% | -0.00769% | -0.782% | -0.0558% | 0.188% | – |
| O=C(O)C(O)C(=O)O [tartronic acid] | 0.914% | -0.0176% | 0.0119% | -1.37% | -0.481% | 0.0561% | 0.115% | 0.00865% | 0.0759% | -0.0557% | -0.449% | -0.338% | 0.0532% | 0.714% | -0.218% | 0.00666% | -0.0821% | 0.945% | 0.0674% | -0.292% |
| O=S(=O)(O)CCO [isethionate] | -1.41% | -0.00384% | -0.0202% | -5.83% | -2.12% | -0.0757% | 0.0938% | 0.0152% | -0.424% | 6.61% | -0.518% | -0.0754% | 1.56% | 2.47% | -0.627% | 0.0178% | -1.34% | -1.22% | -0.0664% | – |
| NCC(O)C(=O)O (stereo unspecified) [3-amino-2-hydroxypropanoate] | -0.589% | 0.017% | -0.00343% | -6.17% | -1.08% | -0.132% | -0.0139% | 0.0227% | 33.2% | -0.0272% | -0.304% | -0.491% | 0.0914% | 0.315% | -0.317% | 0.0153% | -1.25% | 0.821% | 0.238% | – |
| NCCS(=O)(=O)O [taurine] | -0.255% | -0.0412% | -0.0223% | -0.473% | -1.59% | -0.142% | -0.215% | 0.0156% | 0.934% | 3.14% | -0.395% | -0.387% | 2.29% | 0.0679% | -0.494% | 0.00496% | -0.468% | -0.555% | 0.38% | – |
| O=C(O)/C=C\C=C/C(=O)O [cis,cis-muconate] | -0.277% | -0.0203% | -0.00774% | 0.498% | -1.92% | 0.114% | 0.571% | 0.022% | 0.13% | -0.0137% | -0.341% | -0.13% | -0.0287% | 0.125% | -0.143% | -0.00409% | 0.263% | 0.756% | 0.0837% | – |
| CC(=O)CCC(=O)O [levulinic acid] | -2.12% | 0.00636% | -0.0388% | -11.8% | -2.89% | -0.37% | -0.594% | -0.0149% | -1.91% | -0.265% | -0.187% | -0.623% | -0.0306% | 1.16% | -0.941% | 0.0157% | -1.82% | -1.61% | -0.139% | – |
| O=C(O)C(O)c1ccccc1 (stereo unspecified) [mandelic acid] | 4.07% | 0.0229% | 0.175% | 1.81% | 1.32% | 0.0419% | -0.345% | -0.000243% | 0.364% | 0.0192% | -0.332% | -0.406% | 0.0426% | -0.395% | -0.0998% | 0.0137% | 0.769% | 1.17% | 0.563% | – |
| O=c1cc[nH]c(=O)[nH]1 [uracil] | -0.264% | -0.0292% | -0.0102% | 2.09% | 0.468% | 0.292% | 1.02% | 0.0235% | 0.971% | -0.0843% | -0.376% | 0.347% | -0.0169% | -0.0341% | 0.952% | 0.0212% | 0.742% | -0.00512% | 0.875% | – |
| C[C@H](N)C(=O)O [L-alanine] | -2.72% | -0.0291% | -0.053% | -2.12% | -2.55% | -0.329% | -0.519% | 0.00167% | -0.209% | -0.263% | -0.259% | -0.741% | -0.0427% | -0.256% | -0.737% | -0.00357% | -1.6% | -1.7% | -0.23% | – |
| N[C@@H](CC(=O)O)C(=O)O [L-aspartate] | -1.54% | -0.0179% | -0.0325% | 3.34% | -1.17% | -0.138% | -0.00294% | 0.0255% | 0.356% | -0.0549% | -0.232% | 0.437% | 0.0772% | -0.474% | -0.175% | 0.02% | -0.78% | -1.36% | 0.389% | – |
